This note sets out measurements from ChEMBL document CHEMBL4513135, “CO-ADD screening of IQOG CSIS (Spain) compounds”.

Entries with a potency or affinity are not part of this list.

The assay has as its system Cryptococcus neoformans. The following applies: Concentration 32 ug.mL-1; ASSAY_TEST Inhibition of Fungal Growth; detection method Resazurin; Absorption (OD600-OD570); plate type 384well; NBS; CORNING #3640.
As usually defined, the Inhibition is the relative decrease from the control value, in per cent. As to `OCc1cc2ccccc2[nH]1`, the Inhibition is given as -4.31%.
Then `N#Cc1c(N)nc(N2CCCCC2)c(C#N)c1-c1ccccc1`, with -31.47%; and `COC(=O)C1CCN(Cc2ccccc2)CC1`, with -2.37%; and `COC1(N)Oc2ccc3ccccc3c2C(c2ccccc2)C1(Br)C#N` (stereo not given), with -6.17%.
Consider `COc1nc2ccccc2cc1C=O`, for which the Inhibition is given as -2.5%.
Then `CCOC(=O)C1=C(C)OC(N)=C(C#N)C1c1ccccc1OC` (stereo not given), with -0.68%.
Then `COc1ccc(CNNC(=O)c2cc3ccccc3[nH]2)cc1`, with -2.55%; and `CC(C(=O)O)c1c[nH]c2ccccc12` (stereo not given), with -3.89%; and `CN(C)c1cccc(C(=O)c2cccc(N(C)C)c2)c1`, with -8.01%.
Then `C/C(Cc1ccccc1)=N\NC(=O)c1c[nH]c2ccccc12`, with 2.61%.
For the compound `COc1nc(Cl)c(C#N)c(-c2ccccc2)c1C#N`, the Inhibition is -41.05%.
Then `N#CC1=C(Cl)Oc2c(ccc3ccccc23)C1c1ccccc1` (stereo not given), with -59.47%; and `CCOC(=O)c1cc2c(N)c3c(nc2nc1C)CCCC3`, with -82.76%.
The value for `CCOC(=O)N/N=C/c1ccccc1` was -5.96%; that for `c1ccc(Cn2ccc3ccccc32)cc1` was -3.9%; that for `C=C1CN(C)c2c(C#N)cc(C#N)c(=N)n21` was -52.46%.
Then `CCOC(=O)c1cc2cc(OC)ccc2n1C`, with -3.08%; and `Cl.N#Cc1c(N)nc(NCCO)c(C#N)c1-c1ccccc1`, with -7.17%.
Take `Cc1nc2c3cnn(-c4ccccc4)c3ncn2n1`: the Inhibition was -3.17%.
With `N#CC1(Br)C(=NBr)Oc2ccc3ccccc3c2C1c1cccc([N+](=O)[O-])c1` (stereo not given), the Inhibition was -42.61%.
The value for `COc1cccc(C2c3ccc4ccccc4c3OC(=NBr)C2(Br)C#N)c1` (stereo not given) was -51.44%; that for `N#Cc1cccnc1N` was -34.57%.
On to `NNC(=O)CCc1c[nH]c2ccccc12`, for which the Inhibition was -3.69%.
Then `CCCC(C)NNC(=O)Cc1c[nH]c2ccccc12` (stereo not given), with 5.38%.
For the compound `Cc1ccc2[nH]c(=O)c(C=O)cc2c1`, the Inhibition was determined as 4.75%.
The value for `O=C(NNCc1ccco1)c1cc2ccccc2[nH]1` was -3.8%.
The value for `CC(C)CC(C)NNC(=O)c1cc2ccccc2[nH]1` (stereo not given) was -6.14%.
The value for `COc1ccc(C2c3c(ccc4ccccc34)OC(=N)C2(Br)C#N)cc1OC` (stereo not given) was -66.17%; that for `O=C1OC(c2ccc([N+](=O)[O-])cc2)=NC1=Cc1ccccc1` was -5.52%; that for `CC(=O)C(=Cc1ccccc1)C(=O)O[C@H]1C[C@H](C)CC[C@H]1C(C)C` was -6.7%.
Consider `CCOC(=O)C1=C(C)NC(N)=C(C#N)C1c1ccc(OC)cc1` (stereo not given), for which the Inhibition is given as -57.77%.
The value for `COc1ccc2c(c1)cc(CN(C)C)n2C` was -1.62%; that for `NC1(C(=O)O)CC1c1ccc2c(c1)OCO2` (stereo not given) was -2.53%.
The value for `Cc1ccc(C2C(C#N)=C(N)Oc3c2ccc2ccccc32)cc1` (stereo not given) was -6.98%; that for `C#CCN1CCc2nc3nc(N4CCCC4)c(C#N)cc3c(N)c2C1` was -92.31%; that for `CN(C)c1nc(N)c(C#N)c(-c2ccccc2)c1C#N` was -0.79%.
With `Cc1nc2c3cnn(-c4ccccc4)c3nc(C)n2n1`, the Inhibition is -6.35%.
The value for `C#CCNc1nc(NC2CCN(Cc3ccccc3)CC2)c(C#N)c(-c2ccccc2)c1C#N` was -52.49%; that for `Cc1nc2c(cc1C#N)c(N)nn2C` was -10.85%; that for `COc1ccc(-c2cc(-c3cc4c(OC)ccc(OC)c4nc3Cl)cc(=O)[nH]2)cc1` was -87.69%.
